# Reference: the supplement of paper PMC4466140
# B1: unnamed (peptide)
# chain: TSIEIPKRSPLRFTS
# B2: unnamed (peptide)
# chain: IKTRSVPKIPSIESV
# Legend:
# Experiment in all cases: SPOT peptide array binding signal intensity (averaged, normalized) (arbitrary units (background-subtracted, floor 0; scale differs between SH3 domains)); higher = stronger binding of the SH3 domain to the peptide
# [1] = biological target: CaNbp2
# Summary of the method: (§1)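 To measure binding, SH3 domains from four yeast species were fused to GST, expressed in E. coli BL21(DE3) and purified on glutathione Sepharose. Each domain was incubated at 10 μg/ml overnight at 4°C on cellulose membranes with synthetic 15-mer peptides whose cysteines were replaced by serines. Anti-GST antibody, an HRP anti-mouse secondary and luminol were used for detection, and images were quantified with Genespotter. Reported binding signal is normalized, background-subtracted spot intensity averaged over replicates, in arbitrary units that differ between domains.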
# [2] = biological target: CaRvs167
# Summary of the method: as §1
# [3] = biological target: CaRvs167-3
# Summary of the method: as §1
# [4] = biological target: CaSho1
# Summary of the method: as §1
# [5] = biological target: CaSla1-D1-D2
# Summary of the method: as §1
# [6] = biological target: CaSla1-D3
# Summary of the method: as §1
# [7] = biological target: ScAbp1
# Summary of the method: as §1
# [8] = biological target: ScBbc1
# Summary of the method: as §1
# [9] = biological target: ScBem1-D1
# Summary of the method: as §1
# [10] = biological target: ScBzz1-D1
# Summary of the method: as §1
# [11] = biological target: ScBzz1-D2
# Summary of the method: as §1
# [12] = biological target: ScCyk3
# Summary of the method: as §1
# [13] = biological target: ScFus1
# Summary of the method: as §1
# [14] = biological target: ScHof1
# Summary of the method: as §1
# [15] = biological target: ScHse1
# Summary of the method: as §1
# [16] = biological target: ScLsb1
# Summary of the method: as §1
# [17] = biological target: ScLsb2
# Summary of the method: as §1
# [18] = biological target: ScLsb3
# Summary of the method: as §1
# [19] = biological target: ScLsb4
# Summary of the method: as §1
# [20] = biological target: ScMyo3
# Summary of the method: as §1
# [21] = biological target: ScMyo5
# Summary of the method: as §1
# [22] = biological target: ScNbp2
# Summary of the method: as §1
# [23] = biological target: ScPex13
# Summary of the method: as §1
# [24] = biological target: ScRvs167
# Summary of the method: as §1
# [25] = biological target: ScSho1
# Summary of the method: as §1
# [26] = biological target: ScSla1-D1-D2
# Summary of the method: as §1
# [27] = biological target: ScSla1-D3
# Summary of the method: as §1
# [28] = biological target: SpAbp1-D1
# Summary of the method: as §1
# [29] = biological target: SpBbc1
# Summary of the method: as §1
# [30] = biological target: SpBzz1-D1
# Summary of the method: as §1
# [31] = biological target: SpBzz1-D2
# Summary of the method: as §1
# [32] = biological target: SpCyk3
# Summary of the method: as §1
# [33] = biological target: SpHof1
# Summary of the method: as §1
# [34] = biological target: SpHof1-2
# Summary of the method: as §1
# [35] = biological target: SpHof1-3
# Summary of the method: as §1
# [36] = biological target: SpHse1
# Summary of the method: as §1
# [37] = biological target: SpLsb1
# Summary of the method: as §1
# [38] = biological target: SpLsb4
# Summary of the method: as §1
# [39] = biological target: SpMyo1
# Summary of the method: as §1
# [40] = biological target: SpNbp2
# Summary of the method: as §1
# [41] = biological target: SpPex13
# Summary of the method: as §1
# [42] = biological target: SpRvs167
# Summary of the method: as §1
# [43] = biological target: SpSla1-D1-D2
# Summary of the method: as §1
# [44] = biological target: SpSla1-D3
# Summary of the method: as §1
# [45] = biological target: AgAbp1
# Summary of the method: as §1
# [46] = biological target: AgBbc1
# Summary of the method: as §1
# [47] = biological target: AgBem1-D1
# Summary of the method: as §1
# [48] = biological target: AgBzz1-D1
# Summary of the method: as §1
# [49] = biological target: AgBzz1-D2
# Summary of the method: as §1
# [50] = biological target: AgCyk3
# Summary of the method: as §1
# [51] = biological target: AgFus1
# Summary of the method: as §1
# [52] = biological target: AgHof1
# Summary of the method: as §1
# [53] = biological target: AgHse1
# Summary of the method: as §1
# [54] = biological target: AgLsb1
# Summary of the method: as §1
# [55] = biological target: AgLsb4
# Summary of the method: as §1
# [56] = biological target: AgMyo5
# Summary of the method: as §1
# [57] = biological target: AgNbp2
# Summary of the method: as §1
# [58] = biological target: AgRvs167
# Summary of the method: as §1
# [59] = biological target: AgSho1
# Summary of the method: as §1
# [60] = biological target: AgSla1-D1-D2
# Summary of the method: as §1
# [61] = biological target: AgSla1-D3
# Summary of the method: as §1
# [62] = biological target: CaAbp1-D1
# Summary of the method: as §1
# [63] = biological target: CaAbp1-D2
# Summary of the method: as §1
# [64] = biological target: CaBbc1
# Summary of the method: as §1
# [65] = biological target: CaBem1-D1
# Summary of the method: as §1
# [66] = biological target: CaBzz1-D1
# Summary of the method: as §1
# [67] = biological target: CaBzz1-D2
# Summary of the method: as §1
# [68] = biological target: CaCyk3
# Summary of the method: as §1
# [69] = biological target: CaFus1
# Summary of the method: as §1
# [70] = biological target: CaHof1
# Summary of the method: as §1
# [71] = biological target: CaHse1
# Summary of the method: as §1
# [72] = biological target: CaLsb1
# Summary of the method: as §1
# [73] = biological target: CaLsb4
# Summary of the method: as §1
# [74] = biological target: CaMyo5
# Summary of the method: as §1
binder,measurement,setting,value
B1,SPOT peptide array binding signal intensity,[1],61
same,SPOT peptide array binding signal intensity,[2],2
same,SPOT peptide array binding signal intensity,[3],≤ 0
same,SPOT peptide array binding signal intensity,[4],6
same,SPOT peptide array binding signal intensity,[5],83
same,SPOT peptide array binding signal intensity,[6],≤ 0
same,SPOT peptide array binding signal intensity,[7],21
same,SPOT peptide array binding signal intensity,[8],5
same,SPOT peptide array binding signal intensity,[9],≤ 0
same,SPOT peptide array binding signal intensity,[10],4.5
same,SPOT peptide array binding signal intensity,[11],1
same,SPOT peptide array binding signal intensity,[12],3
same,SPOT peptide array binding signal intensity,[13],≤ 0
same,SPOT peptide array binding signal intensity,[14],0.5
same,SPOT peptide array binding signal intensity,[15],20.5
same,SPOT peptide array binding signal intensity,[16],≤ 0
same,SPOT peptide array binding signal intensity,[17],≤ 0
same,SPOT peptide array binding signal intensity,[18],252
same,SPOT peptide array binding signal intensity,[19],≤ 0
same,SPOT peptide array binding signal intensity,[20],11.5
same,SPOT peptide array binding signal intensity,[21],2
same,SPOT peptide array binding signal intensity,[22],2
same,SPOT peptide array binding signal intensity,[23],2
same,SPOT peptide array binding signal intensity,[24],101
same,SPOT peptide array binding signal intensity,[25],0.5
same,SPOT peptide array binding signal intensity,[26],≤ 0
same,SPOT peptide array binding signal intensity,[27],30.2
same,SPOT peptide array binding signal intensity,[28],206
same,SPOT peptide array binding signal intensity,[29],≤ 0
same,SPOT peptide array binding signal intensity,[30],162
same,SPOT peptide array binding signal intensity,[31],≤ 0
same,SPOT peptide array binding signal intensity,[32],2
same,SPOT peptide array binding signal intensity,[33],73
same,SPOT peptide array binding signal intensity,[34],8.75
same,SPOT peptide array binding signal intensity,[35],25.5
same,SPOT peptide array binding signal intensity,[36],76.8
same,SPOT peptide array binding signal intensity,[37],≤ 0
same,SPOT peptide array binding signal intensity,[38],376
same,SPOT peptide array binding signal intensity,[39],12.5
same,SPOT peptide array binding signal intensity,[40],≤ 0
same,SPOT peptide array binding signal intensity,[41],≤ 0
same,SPOT peptide array binding signal intensity,[42],94
same,SPOT peptide array binding signal intensity,[43],1
same,SPOT peptide array binding signal intensity,[44],≤ 0
B2,SPOT peptide array binding signal intensity,[45],9
same,SPOT peptide array binding signal intensity,[46],78.8
same,SPOT peptide array binding signal intensity,[47],40
same,SPOT peptide array binding signal intensity,[48],24.5
same,SPOT peptide array binding signal intensity,[49],33.5
same,SPOT peptide array binding signal intensity,[50],1
same,SPOT peptide array binding signal intensity,[51],4
same,SPOT peptide array binding signal intensity,[52],27.8
same,SPOT peptide array binding signal intensity,[53],19.5
same,SPOT peptide array binding signal intensity,[54],71
same,SPOT peptide array binding signal intensity,[55],873
same,SPOT peptide array binding signal intensity,[56],0.75
same,SPOT peptide array binding signal intensity,[57],2650
same,SPOT peptide array binding signal intensity,[58],12.7
same,SPOT peptide array binding signal intensity,[59],3
same,SPOT peptide array binding signal intensity,[60],≤ 0
same,SPOT peptide array binding signal intensity,[61],≤ 0
same,SPOT peptide array binding signal intensity,[62],182
same,SPOT peptide array binding signal intensity,[63],82
same,SPOT peptide array binding signal intensity,[64],604
same,SPOT peptide array binding signal intensity,[65],0.5
same,SPOT peptide array binding signal intensity,[66],197
same,SPOT peptide array binding signal intensity,[67],245
same,SPOT peptide array binding signal intensity,[68],85.5
same,SPOT peptide array binding signal intensity,[69],32.5
same,SPOT peptide array binding signal intensity,[70],≤ 0
same,SPOT peptide array binding signal intensity,[71],5
same,SPOT peptide array binding signal intensity,[72],≤ 0
same,SPOT peptide array binding signal intensity,[73],1880
same,SPOT peptide array binding signal intensity,[74],1.25
same,SPOT peptide array binding signal intensity,[1],320
same,SPOT peptide array binding signal intensity,[2],339
same,SPOT peptide array binding signal intensity,[3],15
same,SPOT peptide array binding signal intensity,[4],≤ 0
same,SPOT peptide array binding signal intensity,[5],123
same,SPOT peptide array binding signal intensity,[6],≤ 0
same,SPOT peptide array binding signal intensity,[7],11
same,SPOT peptide array binding signal intensity,[8],37.8
same,SPOT peptide array binding signal intensity,[9],38.5
same,SPOT peptide array binding signal intensity,[10],26
same,SPOT peptide array binding signal intensity,[11],13
same,SPOT peptide array binding signal intensity,[12],≤ 0
same,SPOT peptide array binding signal intensity,[13],≤ 0
same,SPOT peptide array binding signal intensity,[14],16.2
same,SPOT peptide array binding signal intensity,[15],26
same,SPOT peptide array binding signal intensity,[16],4
same,SPOT peptide array binding signal intensity,[17],61
same,SPOT peptide array binding signal intensity,[18],4820
same,SPOT peptide array binding signal intensity,[19],1030
same,SPOT peptide array binding signal intensity,[20],4.5
same,SPOT peptide array binding signal intensity,[21],7
same,SPOT peptide array binding signal intensity,[22],3220
same,SPOT peptide array binding signal intensity,[23],633
same,SPOT peptide array binding signal intensity,[24],2950
same,SPOT peptide array binding signal intensity,[25],25.5
same,SPOT peptide array binding signal intensity,[26],146
same,SPOT peptide array binding signal intensity,[27],38.5
same,SPOT peptide array binding signal intensity,[28],5
same,SPOT peptide array binding signal intensity,[29],28.8
same,SPOT peptide array binding signal intensity,[30],236
same,SPOT peptide array binding signal intensity,[31],0.5
same,SPOT peptide array binding signal intensity,[32],≤ 0
same,SPOT peptide array binding signal intensity,[33],6
same,SPOT peptide array binding signal intensity,[34],9
same,SPOT peptide array binding signal intensity,[35],150
same,SPOT peptide array binding signal intensity,[36],≤ 0
same,SPOT peptide array binding signal intensity,[37],24.2
same,SPOT peptide array binding signal intensity,[38],6060
same,SPOT peptide array binding signal intensity,[39],11.5
same,SPOT peptide array binding signal intensity,[40],≤ 0
same,SPOT peptide array binding signal intensity,[41],≤ 0
same,SPOT peptide array binding signal intensity,[42],1930
same,SPOT peptide array binding signal intensity,[43],4
same,SPOT peptide array binding signal intensity,[44],1
